We go through eight molecules from PubChem BioAssay (EPA / NIEHS).

SMILES strings stand for the structures. Results filed as inconclusive are left out. The source made the active and inactive calls. Rule for the calls, unless noted: active = hit-call score of the fitted dose curve at least 0.9, where 1 is the maximum; inactive = score below 0.9.

In experiment [1] the target is Myc proto-oncogene protein (Homo sapiens) (UniProt P01106). In words: ATG_Myc_CIS: Attagene CIS-FACTORIAL HepG2 Assay for human Myelocytomatosis (Myc) Proto-Oncogene Transcription Factor (AID 2282990). Particulars: HepG2, Attagene cis-reporter transcription factor activity; actives raise or lower the signal. The method, boiled down: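 After 24 h chemical treatment of HepG2 cells carrying multiplexed cis-regulated reporter constructs, reporter transcripts quantified by RT-PCR and capillary electrophoresis of fluorescent fragments. Gain or loss fitted against DMSO baseline.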
Chain of Myc proto-oncogene protein (Homo sapiens) (P01106 whole entry, looked up, the tested form may be a part): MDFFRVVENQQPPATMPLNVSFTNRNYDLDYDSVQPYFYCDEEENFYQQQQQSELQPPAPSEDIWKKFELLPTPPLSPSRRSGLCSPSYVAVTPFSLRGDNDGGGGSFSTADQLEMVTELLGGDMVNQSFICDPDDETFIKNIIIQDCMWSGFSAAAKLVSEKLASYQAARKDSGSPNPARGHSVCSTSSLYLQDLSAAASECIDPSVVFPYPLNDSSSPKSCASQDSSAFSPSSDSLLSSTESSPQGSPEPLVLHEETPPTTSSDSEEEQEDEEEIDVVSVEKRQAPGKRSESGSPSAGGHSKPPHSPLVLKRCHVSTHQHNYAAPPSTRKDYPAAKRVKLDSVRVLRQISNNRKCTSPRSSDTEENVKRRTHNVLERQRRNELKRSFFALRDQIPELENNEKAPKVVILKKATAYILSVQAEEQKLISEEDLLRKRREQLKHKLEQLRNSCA

Experiment [2] is described as follows: ATG_NF_kB_CIS: Attagene CIS-FACTORIAL HepG2 Assay for human Nuclear Factor Kappa B (NF-kB) (AID 2282991). The settings on record: HepG2 Attagene cis-factorial NF-kB reporter mRNA; actives raise or lower the signal. In short, it runs like this:
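DMSO served as negative control and baseline for bidirectional curve fitting. Transiently transfected HepG2 cells were dosed for 24 h, then reporter transcripts were measured by RT-PCR with capillary electrophoresis detection.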

Experiment [3] is described as follows: ATG_NRF2_ARE_CIS: Attagene CIS-FACTORIAL HepG2 Assay for human Nuclear Factor Erythroid 2 Related Factor 2 (NFR2) response to Antioxidant Response Elements (ARE) (AID 2282992). Particulars: HepG2 Attagene ARE/NRF2 reporter, transcription factor activity; actives raise or lower the signal. The method, boiled down:
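Fluorescence intensity of reporter-specific cDNA fragments, separated by capillary electrophoresis, reflects mRNA induction in transfected HepG2 cells at 24 h. Activity is fitted bidirectionally, DMSO serving as baseline.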

Experiment [4] in a line: ATG_Oct_MLP_CIS: Attagene CIS-FACTORIAL HepG2 Assay for human Octamer-Binding Transcription Factor (Oct) (AID 2282993). Particulars: HepG2 Attagene cis-factorial Oct reporter, mRNA; actives raise or lower the signal. In short, it runs like this: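 Cells of the HepG2 line express promoter-controlled reporter sequences whose mRNA levels, after 24 h treatment, are measured by RT-PCR and capillary electrophoresis. Increases and decreases are scored relative to DMSO.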

The target of experiment [5] is Cellular tumor antigen p53 (Homo sapiens) (UniProt P04637). In words: ATG_p53_CIS: Attagene CIS-FACTORIAL HepG2 Assay for human p53 Transcription Factor (AID 2282994). The settings on record: HepG2 p53 cis-element reporter, Attagene mRNA; actives raise or lower the signal. The method, boiled down:
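Transiently transfected HepG2 (multiple cis reporter transcription units); exposure 24 h; reporter RNA via RT-PCR, 6-FAM extension, 2 h HpaI digest at 37 C, CE detection; DMSO baseline.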

In experiment [6] the target is human Peroxisome Proliferator-activated Receptor alpha (PPARa), PPARA (gene 5465) (UniProt Q07869). Briefly: ATG_PPARa_TRANS: Attagene TRANS-FACTORIAL HepG2 Assay for human Peroxisome Proliferator-activated Receptor alpha (PPARa) (AID 2283001; active = hit-call score of the fitted dose curve at least 0.9, where 1 is the maximum;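 for AC50: potency for gain of reporter signal over DMSO so agonist or activator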). The method, boiled down: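 Transfected HepG2 cells treated with test chemical for 24 h. RNA isolated, reverse-transcribed with oligo(dT), PCR-amplified, FAM-labelled and HpaI-digested. Fragments sized by capillary electrophoresis; gain-of-signal fit relative to DMSO.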
Chain of human Peroxisome Proliferator-activated Receptor alpha (PPARa), PPARA (gene 5465) (Q07869 whole entry, looked up, the tested form may be a part): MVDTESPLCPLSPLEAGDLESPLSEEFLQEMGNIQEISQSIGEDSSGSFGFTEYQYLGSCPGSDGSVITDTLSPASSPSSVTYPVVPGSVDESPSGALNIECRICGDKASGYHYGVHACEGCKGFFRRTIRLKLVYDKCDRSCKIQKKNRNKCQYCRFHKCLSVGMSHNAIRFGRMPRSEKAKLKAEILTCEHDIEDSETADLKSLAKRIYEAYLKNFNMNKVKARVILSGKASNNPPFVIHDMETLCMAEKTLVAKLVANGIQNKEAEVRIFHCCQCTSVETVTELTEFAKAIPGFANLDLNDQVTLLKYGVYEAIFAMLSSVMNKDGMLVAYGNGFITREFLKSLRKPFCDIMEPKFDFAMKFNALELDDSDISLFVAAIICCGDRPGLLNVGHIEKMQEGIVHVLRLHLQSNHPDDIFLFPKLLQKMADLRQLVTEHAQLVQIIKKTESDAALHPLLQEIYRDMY

Experiment [7] concerns the target human Peroxisome Proliferator-activated Receptor delta (PPARd), PPARD (gene 5467) (UniProt Q03181). In words: ATG_PPARd_TRANS: Attagene TRANS-FACTORIAL HepG2 Assay for human Peroxisome Proliferator-activated Receptor delta (PPARd) (AID 2283002; active = hit-call score of the fitted dose curve at least 0.9, where 1 is the maximum). In short, it runs like this: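 Read-out is induced reporter mRNA, quantified by RT-PCR with fluorescent labelling and capillary electrophoresis after 24 h dosing. Cells are HepG2 transiently carrying multiple GAL4-UAS reporter units driven by exogenous NR-GAL4 chimeras; DMSO serves as baseline.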

Experiment [8] addresses human RAR-related Orphan Receptor beta (RORb), RORB (gene 6096) (UniProt Q92753). Briefly: ATG_RORb_TRANS: Attagene TRANS-FACTORIAL HepG2 Assay for human RAR-related Orphan Receptor beta (RORb) (AID 2283010; active = hit-call score of the fitted dose curve at least 0.9, where 1 is the maximum). The method, boiled down:
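HepG2, transient MRTU transfection (GAL4-UAS reporters, exogenous NR-Gal4 chimeras); 24 h compound exposure; total RNA → RT-PCR → 6-FAM primer extension → HpaI digest → CE fluorescence. Positive direction vs DMSO baseline.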

The target in experiment [9] is Retinoic acid receptor RXR-alpha (Homo sapiens) (UniProt P19793). Briefly: ATG_RXRa_TRANS: Attagene TRANS-FACTORIAL HepG2 Assay for human Retinoid X Receptor alpha (RXRa) (AID 2283012; active = hit-call score of the fitted dose curve at least 0.9, where 1 is the maximum). The method, boiled down: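 Read-out: fluorescent reporter-transcript fragments quantified by capillary electrophoresis after RT-PCR. Transiently transfected HepG2 cells carrying GAL4-UAS reporters and NR-GAL4 chimeras were exposed to chemical for 24 h; activity scored as increase over DMSO.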
Chain of Retinoic acid receptor RXR-alpha (Homo sapiens) (P19793 whole entry, looked up, the tested form may be a part): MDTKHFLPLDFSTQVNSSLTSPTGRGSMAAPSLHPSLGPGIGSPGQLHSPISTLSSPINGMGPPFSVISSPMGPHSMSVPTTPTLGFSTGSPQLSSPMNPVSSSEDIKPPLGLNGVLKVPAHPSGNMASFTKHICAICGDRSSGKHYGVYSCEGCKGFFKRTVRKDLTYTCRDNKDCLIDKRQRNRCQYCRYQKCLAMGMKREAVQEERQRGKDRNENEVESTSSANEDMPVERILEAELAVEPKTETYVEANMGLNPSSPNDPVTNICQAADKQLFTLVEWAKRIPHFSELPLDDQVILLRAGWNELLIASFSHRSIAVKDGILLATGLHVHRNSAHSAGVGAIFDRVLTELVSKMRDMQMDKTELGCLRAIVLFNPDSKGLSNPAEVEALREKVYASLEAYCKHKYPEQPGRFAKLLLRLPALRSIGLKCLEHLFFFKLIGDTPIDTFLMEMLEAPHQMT

Experiment [10] concerns the target Nuclear receptor subfamily 1 group I member 2 (Homo sapiens) (UniProt O75469). Briefly: ATG_PXR_TRANS: Attagene TRANS-FACTORIAL HepG2 Assay for human Pregnane X Receptor (PXR) (AID 2283008; active = hit-call score of the fitted dose curve at least 0.9, where 1 is the maximum). The method, boiled down:
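Transient HepG2 transfectants carrying multiplexed reporter transcription units; PXR activity read through a Gal4 chimera. 24 h exposure. RT-PCR/CE fluorescence; upward curve fit referenced to DMSO.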

The target of experiment [11] is human Retinoic Acid Receptor gamma (RARg), RARG (gene 5916) (UniProt P13631). In words: ATG_RARg_TRANS: Attagene TRANS-FACTORIAL HepG2 Assay for human Retinoic Acid Receptor gamma (RARg) (AID 2283009; active = hit-call score of the fitted dose curve at least 0.9, where 1 is the maximum). In short, it runs like this:
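Readout: reporter transcript levels via RT-PCR, 6-FAM primer-extension labelling, HpaI digestion and capillary electrophoresis. Cells: HepG2 carrying transfected RARg-GAL4 chimera plus UAS reporter set. Dosing 24 h; DMSO negative control.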

Experiment [12] deals with human RAR-related Orphan Receptor gamma (RORg), RORC (gene 6097) (UniProt P51449). Briefly: ATG_RORg_TRANS: Attagene TRANS-FACTORIAL HepG2 Assay for human RAR-related Orphan Receptor gamma (RORg) (AID 2283011; active = hit-call score of the fitted dose curve at least 0.9, where 1 is the maximum). The method, boiled down:
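Activity is scored as increase in GAL4-UAS reporter mRNA over DMSO, detected by fluorescent RT-PCR and capillary electrophoresis in HepG2 cells transiently expressing a RORg-Gal4 chimera, 24 h after dosing.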

Experiment [13] deals with Peroxisome proliferator-activated receptor gamma (Homo sapiens) (UniProt P37231). Briefly: ATG_PPARg_TRANS: Attagene TRANS-FACTORIAL HepG2 Assay for human Peroxisome Proliferator-activated Receptor-gamma (PPARg) (AID 2283007; active = hit-call score of the fitted dose curve at least 0.9, where 1 is the maximum). The method, boiled down:
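Chimeric NR-Gal4 transactivation is measured in transiently transfected HepG2 cells by reporter mRNA induction at 24 h. Detection uses RT-PCR with fluorescent labelling and capillary electrophoresis; DMSO defines baseline.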

In experiment [14] the target is Retinoic acid receptor alpha (Homo sapiens) (UniProt P10276). In words: ATG_RARa_TRANS: Attagene TRANS-FACTORIAL HepG2 Assay for human Retinoic Acid Receptor alpha (RARa) (AID 2283005; active = hit-call score of the fitted dose curve at least 0.9, where 1 is the maximum). In short, it runs like this:
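Reporter transcripts, measured by RT-PCR with fluorescent labeling and capillary electrophoresis after 24 h dosing, reflect activity of an exogenous human RARa–GAL4 fusion in transiently transfected HepG2. Fitted for increase relative to DMSO.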

Chain of human Retinoic Acid Receptor gamma (RARg), RARG (gene 5916) (P13631 whole entry, looked up, the tested form may be a part): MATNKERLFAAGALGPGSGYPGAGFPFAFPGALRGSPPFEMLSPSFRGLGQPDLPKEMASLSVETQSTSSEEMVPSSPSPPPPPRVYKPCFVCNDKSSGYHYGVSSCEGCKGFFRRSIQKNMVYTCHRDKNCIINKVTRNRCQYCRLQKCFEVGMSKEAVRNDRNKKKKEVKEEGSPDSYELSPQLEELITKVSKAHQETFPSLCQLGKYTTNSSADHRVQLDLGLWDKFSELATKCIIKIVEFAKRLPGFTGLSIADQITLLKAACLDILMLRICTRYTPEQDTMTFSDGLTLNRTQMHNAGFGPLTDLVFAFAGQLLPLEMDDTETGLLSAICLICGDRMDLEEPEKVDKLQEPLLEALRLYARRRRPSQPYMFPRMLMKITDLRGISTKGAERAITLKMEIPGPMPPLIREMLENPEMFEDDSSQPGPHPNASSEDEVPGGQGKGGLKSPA
Chain of Cellular tumor antigen p53 (Homo sapiens) (P04637 whole entry, looked up): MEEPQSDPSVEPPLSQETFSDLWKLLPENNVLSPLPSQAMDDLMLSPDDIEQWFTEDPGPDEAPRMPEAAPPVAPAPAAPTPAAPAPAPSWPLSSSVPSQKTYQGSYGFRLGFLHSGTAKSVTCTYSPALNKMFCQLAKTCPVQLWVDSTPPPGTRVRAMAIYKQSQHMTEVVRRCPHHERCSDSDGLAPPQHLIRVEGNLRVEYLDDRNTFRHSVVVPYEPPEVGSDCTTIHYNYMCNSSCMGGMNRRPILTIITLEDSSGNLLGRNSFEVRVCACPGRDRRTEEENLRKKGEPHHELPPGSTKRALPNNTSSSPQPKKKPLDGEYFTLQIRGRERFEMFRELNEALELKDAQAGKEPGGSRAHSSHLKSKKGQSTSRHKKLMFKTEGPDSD
Chain of human Peroxisome Proliferator-activated Receptor delta (PPARd), PPARD (gene 5467) (Q03181 whole entry, looked up, the tested form may be a part): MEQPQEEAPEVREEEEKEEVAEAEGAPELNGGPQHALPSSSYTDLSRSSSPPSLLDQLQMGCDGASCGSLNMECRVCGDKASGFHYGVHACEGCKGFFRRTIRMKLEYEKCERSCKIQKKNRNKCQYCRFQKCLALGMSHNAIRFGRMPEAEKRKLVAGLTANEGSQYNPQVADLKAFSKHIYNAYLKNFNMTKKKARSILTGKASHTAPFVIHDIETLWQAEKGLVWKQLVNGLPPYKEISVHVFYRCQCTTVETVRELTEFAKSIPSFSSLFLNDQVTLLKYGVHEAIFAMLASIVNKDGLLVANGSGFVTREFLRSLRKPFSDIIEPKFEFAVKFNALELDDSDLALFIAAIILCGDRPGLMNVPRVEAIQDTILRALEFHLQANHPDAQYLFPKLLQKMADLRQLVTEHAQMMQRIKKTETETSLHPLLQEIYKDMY
Chain of human RAR-related Orphan Receptor gamma (RORg), RORC (gene 6097) (P51449 whole entry, looked up, the tested form may be a part): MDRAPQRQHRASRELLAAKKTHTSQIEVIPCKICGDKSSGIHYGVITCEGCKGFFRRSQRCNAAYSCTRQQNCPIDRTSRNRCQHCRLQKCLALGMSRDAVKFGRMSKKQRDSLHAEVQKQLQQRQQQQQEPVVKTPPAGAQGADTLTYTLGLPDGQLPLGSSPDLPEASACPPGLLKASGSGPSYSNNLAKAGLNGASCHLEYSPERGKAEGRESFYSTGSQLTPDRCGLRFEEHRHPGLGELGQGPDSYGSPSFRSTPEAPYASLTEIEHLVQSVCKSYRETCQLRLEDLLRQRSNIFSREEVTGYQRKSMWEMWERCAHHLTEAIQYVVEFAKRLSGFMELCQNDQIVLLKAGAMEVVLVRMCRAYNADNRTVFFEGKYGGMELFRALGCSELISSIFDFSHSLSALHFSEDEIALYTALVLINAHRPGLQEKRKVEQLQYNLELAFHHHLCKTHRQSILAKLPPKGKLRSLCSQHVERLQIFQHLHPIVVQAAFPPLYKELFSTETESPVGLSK
Chain of Peroxisome proliferator-activated receptor gamma (Homo sapiens) (P37231 whole entry, looked up, the tested form may be a part): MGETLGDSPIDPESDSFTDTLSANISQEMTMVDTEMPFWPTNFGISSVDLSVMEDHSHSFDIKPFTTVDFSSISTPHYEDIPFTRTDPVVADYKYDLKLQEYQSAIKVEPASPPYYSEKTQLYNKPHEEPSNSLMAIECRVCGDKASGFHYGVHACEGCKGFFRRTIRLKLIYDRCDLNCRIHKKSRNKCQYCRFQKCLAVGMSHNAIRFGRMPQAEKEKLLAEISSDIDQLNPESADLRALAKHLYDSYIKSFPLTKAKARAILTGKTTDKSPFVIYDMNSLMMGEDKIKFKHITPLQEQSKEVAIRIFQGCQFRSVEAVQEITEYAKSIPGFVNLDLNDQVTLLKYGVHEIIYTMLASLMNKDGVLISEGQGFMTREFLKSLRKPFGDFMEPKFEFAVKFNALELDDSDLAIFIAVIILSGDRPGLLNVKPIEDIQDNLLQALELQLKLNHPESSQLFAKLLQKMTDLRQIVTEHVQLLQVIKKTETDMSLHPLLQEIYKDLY
Chain of Nuclear receptor subfamily 1 group I member 2 (Homo sapiens) (O75469 whole entry, looked up, the tested form may be a part): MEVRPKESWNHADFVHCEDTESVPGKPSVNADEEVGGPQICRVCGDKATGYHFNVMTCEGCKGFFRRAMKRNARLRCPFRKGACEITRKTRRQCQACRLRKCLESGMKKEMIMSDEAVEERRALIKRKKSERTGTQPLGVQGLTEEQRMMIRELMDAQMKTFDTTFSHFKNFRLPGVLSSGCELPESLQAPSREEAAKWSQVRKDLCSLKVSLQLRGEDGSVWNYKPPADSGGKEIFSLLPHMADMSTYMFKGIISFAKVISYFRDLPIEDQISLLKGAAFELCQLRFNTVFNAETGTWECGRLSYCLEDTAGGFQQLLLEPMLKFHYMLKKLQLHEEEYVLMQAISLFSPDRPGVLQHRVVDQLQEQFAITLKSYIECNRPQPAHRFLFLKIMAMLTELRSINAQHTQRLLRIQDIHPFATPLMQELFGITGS
Chain of human RAR-related Orphan Receptor beta (RORb), RORB (gene 6096) (Q92753 whole entry, looked up, the tested form may be a part): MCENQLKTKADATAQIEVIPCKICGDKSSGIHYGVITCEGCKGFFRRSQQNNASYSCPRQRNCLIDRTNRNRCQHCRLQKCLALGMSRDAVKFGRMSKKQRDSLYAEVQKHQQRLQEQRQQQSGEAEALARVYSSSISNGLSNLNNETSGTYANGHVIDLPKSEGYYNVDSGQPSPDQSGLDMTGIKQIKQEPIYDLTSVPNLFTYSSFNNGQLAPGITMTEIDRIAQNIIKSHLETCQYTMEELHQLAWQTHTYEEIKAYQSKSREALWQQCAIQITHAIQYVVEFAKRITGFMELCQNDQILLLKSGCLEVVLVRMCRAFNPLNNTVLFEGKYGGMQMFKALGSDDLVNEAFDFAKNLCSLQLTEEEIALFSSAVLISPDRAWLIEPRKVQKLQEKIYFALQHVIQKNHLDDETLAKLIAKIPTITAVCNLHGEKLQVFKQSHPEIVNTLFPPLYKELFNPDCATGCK

On to `C[C@H]1O[C@@H](O[C@H]2[C@@H](O)C[C@H](O[C@H]3[C@@H](O)C[C@H](O[C@H]4CC[C@@]5(C)[C@H](CC[C@@H]6[C@@H]5CC[C@]5(C)[C@@H](C7=CC(=O)OC7)CC[C@]65O)C4)O[C@@H]3C)O[C@@H]2C)C[C@H](O)[C@@H]1O`, for which the figures for the AC50 in [1], in experiment [4] and in experiment [6] were 23.9 µM (active), 0.592 µM (active) and 0.0564 µM (active), respectively. The outcome in [2], in [3], in experiment [5], in experiment [7], in [8] and in experiment [9] was inactive.

In the case of `O=C(c1ccccc1)C(Cl)Cl`, the molecule was classed as inactive in experiment [1], in experiment [3], in experiment [5], in experiment [6], in [10] and in experiment [11]. Besides, the molecule was classed as inactive in experiment [8], in experiment [12] and in experiment [9]. Also, the results for the AC50 in experiment [2] and in [4] were 25.9 µM (active) and 25.3 µM (active), respectively.

In the case of `COS(=O)(=O)c1ccc(C)cc1`, the outcome in experiment [1], in [2], in experiment [3], in [4], in [5] and in [6] was inactive. The molecule was classed as inactive in [7], in experiment [13], in experiment [10], in [8], in experiment [12] and in experiment [9].

In the case of `C[C@@H](Oc1ccc(Cl)cc1Cl)C(=O)O`, the result in experiment [1], in experiment [2], in experiment [3], in [4], in experiment [5] and in experiment [6] was inactive. In addition, in [11], the molecule was called inactive.

Turning to `C=CC(=O)N(C)C`, the result in experiment [1], in experiment [2], in [3], in experiment [4], in experiment [5] and in experiment [7] was inactive. For the same molecule, the call in [10] and in experiment [9] was inactive.

With `COc1ccc(OC)c(C=O)c1`, the outcome in [1], in [2], in experiment [3], in [4], in experiment [5] and in experiment [7] was inactive. In addition, the result in experiment [8] and in experiment [12] was inactive. Further, the half-maximal activity concentration (AC50) in experiment [10] was 6.5 µM (active).

As for `ClCc1cccnc1`, the molecule was classed as inactive in experiment [1], in experiment [2], in [5], in experiment [7], in experiment [10] and in [8]. For the same molecule, in experiment [9], the outcome was inactive. Besides, the AC50 is 27.9 µM (active) in experiment [3], 50.9 µM (active) in [4] and 51.8 µM (active) in experiment [13].

With `CCCCCCCCCl`, the call in experiment [1], in experiment [2], in experiment [3], in experiment [4], in [5] and in experiment [7] was inactive. Besides, the molecule was classed as inactive in [14], in experiment [13], in experiment [10], in experiment [11], in experiment [8] and in experiment [9].
